# Measurements as given in article PMC7862700, “An all-to-all approach to the identification of sequence-specific readers for epigenetic DNA modifications on cytosine”.
# Assays:
# Assay in all cases: DAPPL (digital affinity profiling via proximity ligation, sequencing); 10 mM Tris-HCl pH 7.5, 50 mM NaCl, 1 mM DTT, 4% glycerol, room temperature, 30 min; GST-TFs on glutathione beads, 16-mer random dsDNA library, 0.1% formaldehyde crosslink after washing; high values mean tight binding
# [1] = target: T1, FEV (Homo sapiens, UniProt Q99581 1-238); conditions: protein: recombinant; tags: N-terminal GST; dsDNA, one strand shown
# T1 sequence: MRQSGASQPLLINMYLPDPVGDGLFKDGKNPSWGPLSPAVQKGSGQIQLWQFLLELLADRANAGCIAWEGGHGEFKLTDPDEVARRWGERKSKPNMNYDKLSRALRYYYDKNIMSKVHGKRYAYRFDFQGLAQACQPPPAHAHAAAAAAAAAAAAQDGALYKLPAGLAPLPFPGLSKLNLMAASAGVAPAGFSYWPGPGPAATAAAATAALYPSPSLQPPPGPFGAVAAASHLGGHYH
# Procedure, shortened: (§1)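 Human transcription factors were made in yeast as GST fusions, captured on glutathione beads and barcoded with DNA. With a tag-only sample included, the pool was incubated with 200 nmole of a random double-stranded 16-mer DNA library in Tris/NaCl/DTT/glycerol buffer at room temperature for 30 min, then crosslinked with 0.1% formaldehyde after washing, ligated by proximity, amplified and sequenced. For binding signal, each hexamer's read frequency for a factor is divided by its frequency for the tag-only sample.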
# [2] = target: ETV5 (Homo sapiens, UniProt P41161 1-510); conditions: protein: recombinant; tags: N-terminal GST; dsDNA, one strand shown
# Procedure, shortened: as §1
# [3] = target: HSF1 (Homo sapiens, UniProt Q00613 1-529); conditions: protein: recombinant; tags: N-terminal GST; chain copies: 3; dsDNA, one strand shown
# Procedure, shortened: as §1
# [4] = target: T2, SPIC (Homo sapiens, UniProt Q8N5J4 1-248); conditions: protein: recombinant; tags: N-terminal GST; dsDNA, one strand shown
# T2 sequence: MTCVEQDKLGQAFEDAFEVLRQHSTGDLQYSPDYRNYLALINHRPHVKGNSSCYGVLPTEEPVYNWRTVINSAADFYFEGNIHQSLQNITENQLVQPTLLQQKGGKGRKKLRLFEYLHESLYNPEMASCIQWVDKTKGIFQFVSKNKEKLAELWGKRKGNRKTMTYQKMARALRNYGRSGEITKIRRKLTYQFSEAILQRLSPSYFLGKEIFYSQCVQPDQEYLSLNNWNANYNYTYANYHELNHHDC
# Procedure, shortened: as §1
# [5] = target: ELF4 (Homo sapiens, UniProt Q99607 1-663); conditions: protein: recombinant; tags: N-terminal GST; dsDNA, one strand shown
# Procedure, shortened: as §1
# [6] = target: T3, ELK4 (Homo sapiens, UniProt P28324-2 1-405); conditions: protein: recombinant; tags: N-terminal GST; dsDNA, one strand shown
# T3 sequence: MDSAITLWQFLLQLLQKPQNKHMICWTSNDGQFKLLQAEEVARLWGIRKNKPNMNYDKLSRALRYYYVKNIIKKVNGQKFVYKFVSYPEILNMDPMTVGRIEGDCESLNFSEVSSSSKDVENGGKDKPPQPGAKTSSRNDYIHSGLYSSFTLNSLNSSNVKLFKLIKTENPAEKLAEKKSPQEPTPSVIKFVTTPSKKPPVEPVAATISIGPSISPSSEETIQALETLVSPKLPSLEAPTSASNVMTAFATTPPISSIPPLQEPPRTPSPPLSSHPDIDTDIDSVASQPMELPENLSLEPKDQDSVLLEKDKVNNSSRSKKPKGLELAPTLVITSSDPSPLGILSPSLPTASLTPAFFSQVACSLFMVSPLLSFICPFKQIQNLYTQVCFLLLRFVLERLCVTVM
# Procedure, shortened: as §1
# [7] = target: T4, ETV2 (Homo sapiens, UniProt O00321 1-342); conditions: protein: recombinant; tags: N-terminal GST; dsDNA, one strand shown
# T4 sequence: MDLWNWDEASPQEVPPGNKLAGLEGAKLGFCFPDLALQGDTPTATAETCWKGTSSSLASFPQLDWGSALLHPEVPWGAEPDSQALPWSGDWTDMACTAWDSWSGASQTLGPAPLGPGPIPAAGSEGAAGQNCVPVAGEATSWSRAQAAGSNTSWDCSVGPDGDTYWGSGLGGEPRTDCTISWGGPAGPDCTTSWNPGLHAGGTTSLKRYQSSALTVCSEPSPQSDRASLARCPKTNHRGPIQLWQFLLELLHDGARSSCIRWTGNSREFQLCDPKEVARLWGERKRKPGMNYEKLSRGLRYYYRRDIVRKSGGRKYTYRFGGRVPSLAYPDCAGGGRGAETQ
# Procedure, shortened: as §1
# [8] = target: T5, ELF3 (Homo sapiens, UniProt P78545 1-371); conditions: protein: recombinant; tags: N-terminal GST; dsDNA, one strand shown
# T5 sequence: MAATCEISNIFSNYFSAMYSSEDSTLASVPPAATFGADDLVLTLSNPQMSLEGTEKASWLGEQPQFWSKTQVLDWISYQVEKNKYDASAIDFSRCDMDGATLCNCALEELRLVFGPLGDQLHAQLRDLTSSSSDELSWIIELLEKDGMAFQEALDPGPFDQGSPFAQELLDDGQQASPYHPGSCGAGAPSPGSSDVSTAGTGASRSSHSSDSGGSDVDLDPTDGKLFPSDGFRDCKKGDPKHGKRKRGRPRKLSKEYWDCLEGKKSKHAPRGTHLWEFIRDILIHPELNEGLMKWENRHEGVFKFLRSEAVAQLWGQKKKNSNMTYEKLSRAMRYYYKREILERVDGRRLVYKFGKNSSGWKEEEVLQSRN
# Procedure, shortened: as §1
# [9] = target: CRX (Homo sapiens, UniProt O43186 1-299); conditions: protein: recombinant; tags: N-terminal GST; dsDNA, one strand shown
# Procedure, shortened: as §1
# [10] = target: ETV1 (Homo sapiens, UniProt P50549 1-477); conditions: protein: recombinant; tags: N-terminal GST; dsDNA, one strand shown
# Procedure, shortened: as §1
# [11] = target: T6, ERF (Homo sapiens, UniProt P50548 1-548); conditions: protein: recombinant; tags: N-terminal GST; dsDNA, one strand shown
# T6 sequence: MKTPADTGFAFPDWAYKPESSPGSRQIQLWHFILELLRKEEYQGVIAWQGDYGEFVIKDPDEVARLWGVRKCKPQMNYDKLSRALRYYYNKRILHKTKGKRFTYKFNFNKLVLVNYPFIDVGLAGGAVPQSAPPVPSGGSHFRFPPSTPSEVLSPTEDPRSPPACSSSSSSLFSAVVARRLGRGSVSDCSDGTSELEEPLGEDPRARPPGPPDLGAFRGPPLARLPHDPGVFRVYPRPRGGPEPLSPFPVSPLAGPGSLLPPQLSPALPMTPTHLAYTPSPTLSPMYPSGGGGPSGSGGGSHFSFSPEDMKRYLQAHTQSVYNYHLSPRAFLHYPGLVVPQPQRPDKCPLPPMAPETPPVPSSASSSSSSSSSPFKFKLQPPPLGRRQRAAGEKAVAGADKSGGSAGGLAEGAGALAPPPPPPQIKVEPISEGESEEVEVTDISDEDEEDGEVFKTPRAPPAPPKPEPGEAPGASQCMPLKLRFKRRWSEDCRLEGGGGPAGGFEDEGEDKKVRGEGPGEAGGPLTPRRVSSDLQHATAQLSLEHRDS
# Procedure, shortened: as §1
# [12] = target: T7, ETV3L (Homo sapiens, UniProt Q6ZN32 1-361); conditions: protein: recombinant; tags: N-terminal GST; dsDNA, one strand shown
# T7 sequence: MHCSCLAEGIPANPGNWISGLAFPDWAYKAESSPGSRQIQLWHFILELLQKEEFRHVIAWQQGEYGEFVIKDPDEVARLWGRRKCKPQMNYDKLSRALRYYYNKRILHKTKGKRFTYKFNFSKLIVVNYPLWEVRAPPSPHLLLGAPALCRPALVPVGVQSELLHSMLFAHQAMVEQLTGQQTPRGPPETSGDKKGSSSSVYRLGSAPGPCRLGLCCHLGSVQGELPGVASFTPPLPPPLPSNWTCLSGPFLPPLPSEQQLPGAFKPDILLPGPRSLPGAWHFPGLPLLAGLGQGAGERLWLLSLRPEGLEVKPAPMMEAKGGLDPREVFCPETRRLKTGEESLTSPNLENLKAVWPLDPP
# Procedure, shortened: as §1
# [13] = target: T8, ETS2 (Homo sapiens, UniProt P15036 1-469); conditions: protein: recombinant; tags: N-terminal GST; dsDNA, one strand shown
# T8 sequence: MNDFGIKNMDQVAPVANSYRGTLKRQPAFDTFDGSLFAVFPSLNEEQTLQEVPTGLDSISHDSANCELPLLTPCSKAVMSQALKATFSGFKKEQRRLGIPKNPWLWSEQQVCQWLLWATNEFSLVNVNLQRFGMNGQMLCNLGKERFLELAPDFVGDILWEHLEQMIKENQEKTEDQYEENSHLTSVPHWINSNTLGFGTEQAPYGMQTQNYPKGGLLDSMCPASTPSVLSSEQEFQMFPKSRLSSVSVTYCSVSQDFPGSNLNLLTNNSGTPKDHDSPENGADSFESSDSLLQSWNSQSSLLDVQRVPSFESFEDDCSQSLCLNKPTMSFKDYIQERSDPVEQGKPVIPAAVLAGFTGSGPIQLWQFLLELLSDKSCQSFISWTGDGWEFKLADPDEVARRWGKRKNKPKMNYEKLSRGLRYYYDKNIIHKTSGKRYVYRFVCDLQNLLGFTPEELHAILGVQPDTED
# Procedure, shortened: as §1
# [14] = target: T9, SPDEF (Homo sapiens, UniProt O95238 1-335); conditions: protein: recombinant; tags: N-terminal GST; dsDNA, one strand shown
# T9 sequence: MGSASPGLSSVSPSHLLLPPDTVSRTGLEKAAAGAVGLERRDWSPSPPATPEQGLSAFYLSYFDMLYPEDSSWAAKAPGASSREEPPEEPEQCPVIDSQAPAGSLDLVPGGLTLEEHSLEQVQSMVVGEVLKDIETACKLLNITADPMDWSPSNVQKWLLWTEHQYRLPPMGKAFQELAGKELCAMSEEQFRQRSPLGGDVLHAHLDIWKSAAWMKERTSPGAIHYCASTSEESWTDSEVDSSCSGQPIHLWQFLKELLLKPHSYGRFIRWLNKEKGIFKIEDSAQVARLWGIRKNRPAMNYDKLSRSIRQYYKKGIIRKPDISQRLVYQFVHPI
# Procedure, shortened: as §1
# [15] = target: T10, ETV7 (Homo sapiens, UniProt Q9Y603 1-341); conditions: protein: recombinant; tags: N-terminal GST; dsDNA, one strand shown
# T10 sequence: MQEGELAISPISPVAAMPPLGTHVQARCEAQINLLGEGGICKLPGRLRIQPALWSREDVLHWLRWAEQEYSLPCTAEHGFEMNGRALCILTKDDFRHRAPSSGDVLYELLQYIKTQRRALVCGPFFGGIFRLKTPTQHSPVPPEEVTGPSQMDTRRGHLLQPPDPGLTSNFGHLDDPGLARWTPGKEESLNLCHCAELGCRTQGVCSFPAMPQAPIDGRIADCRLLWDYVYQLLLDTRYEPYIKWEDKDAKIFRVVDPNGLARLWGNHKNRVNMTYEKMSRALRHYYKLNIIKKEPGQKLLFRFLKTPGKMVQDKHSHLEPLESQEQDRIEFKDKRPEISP
# Procedure, shortened: as §1
# [16] = target: T11, ELF5 (Homo sapiens, UniProt Q9UKW6-2 1-255); conditions: protein: recombinant; tags: N-terminal GST; dsDNA, one strand shown
# T11 sequence: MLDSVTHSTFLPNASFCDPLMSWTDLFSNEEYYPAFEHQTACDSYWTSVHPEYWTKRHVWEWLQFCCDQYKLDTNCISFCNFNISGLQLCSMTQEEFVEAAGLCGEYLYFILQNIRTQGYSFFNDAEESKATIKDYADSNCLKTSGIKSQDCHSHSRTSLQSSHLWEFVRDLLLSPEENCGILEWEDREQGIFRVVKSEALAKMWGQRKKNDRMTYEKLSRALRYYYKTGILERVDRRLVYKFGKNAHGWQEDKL
# Procedure, shortened: as §1
# [17] = target: T12, ETV3 (Homo sapiens, UniProt P41162-2 1-143); conditions: protein: recombinant; tags: N-terminal GST; dsDNA, one strand shown
# T12 sequence: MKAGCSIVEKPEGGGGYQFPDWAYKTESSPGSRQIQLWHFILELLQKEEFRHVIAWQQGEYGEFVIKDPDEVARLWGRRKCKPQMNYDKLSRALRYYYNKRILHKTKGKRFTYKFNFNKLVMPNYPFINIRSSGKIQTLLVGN
# Procedure, shortened: as §1
# [18] = target: ETV6 (Homo sapiens, UniProt P41212 1-452); conditions: protein: recombinant; tags: N-terminal GST; dsDNA, one strand shown
# Procedure, shortened: as §1
# Chain of ETV6 (P41212 whole entry): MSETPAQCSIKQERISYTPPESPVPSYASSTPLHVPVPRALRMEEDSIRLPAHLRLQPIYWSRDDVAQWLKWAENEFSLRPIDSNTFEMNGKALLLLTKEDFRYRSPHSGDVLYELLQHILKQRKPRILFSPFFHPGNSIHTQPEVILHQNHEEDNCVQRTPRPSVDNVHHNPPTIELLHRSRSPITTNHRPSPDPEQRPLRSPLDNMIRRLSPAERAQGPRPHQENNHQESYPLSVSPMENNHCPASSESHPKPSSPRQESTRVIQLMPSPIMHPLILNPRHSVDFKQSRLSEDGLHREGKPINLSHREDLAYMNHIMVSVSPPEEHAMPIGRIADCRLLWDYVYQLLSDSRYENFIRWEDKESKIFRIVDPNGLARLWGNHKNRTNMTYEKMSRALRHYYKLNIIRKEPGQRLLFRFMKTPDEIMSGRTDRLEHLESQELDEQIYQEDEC
# Chain of ELF4 (Q99607 whole entry): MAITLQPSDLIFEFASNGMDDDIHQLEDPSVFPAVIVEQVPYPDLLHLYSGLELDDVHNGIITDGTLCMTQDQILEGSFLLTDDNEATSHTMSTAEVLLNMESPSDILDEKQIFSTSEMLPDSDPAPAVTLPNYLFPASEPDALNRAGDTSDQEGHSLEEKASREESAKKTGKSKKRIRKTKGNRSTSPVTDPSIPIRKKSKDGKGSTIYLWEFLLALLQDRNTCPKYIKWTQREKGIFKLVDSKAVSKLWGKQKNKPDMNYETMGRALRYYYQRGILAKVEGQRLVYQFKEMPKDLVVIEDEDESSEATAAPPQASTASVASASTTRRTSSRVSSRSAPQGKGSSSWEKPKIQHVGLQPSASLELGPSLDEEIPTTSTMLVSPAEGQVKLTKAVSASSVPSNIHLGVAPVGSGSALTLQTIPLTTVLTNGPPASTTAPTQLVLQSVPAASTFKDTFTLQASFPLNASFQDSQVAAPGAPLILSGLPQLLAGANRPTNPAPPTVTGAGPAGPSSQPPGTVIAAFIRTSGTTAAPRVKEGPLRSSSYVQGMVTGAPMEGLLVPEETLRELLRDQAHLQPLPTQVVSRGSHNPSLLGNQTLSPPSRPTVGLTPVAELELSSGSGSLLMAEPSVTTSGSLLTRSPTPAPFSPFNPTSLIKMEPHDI
# Chain of ETV1 (P50549 whole entry): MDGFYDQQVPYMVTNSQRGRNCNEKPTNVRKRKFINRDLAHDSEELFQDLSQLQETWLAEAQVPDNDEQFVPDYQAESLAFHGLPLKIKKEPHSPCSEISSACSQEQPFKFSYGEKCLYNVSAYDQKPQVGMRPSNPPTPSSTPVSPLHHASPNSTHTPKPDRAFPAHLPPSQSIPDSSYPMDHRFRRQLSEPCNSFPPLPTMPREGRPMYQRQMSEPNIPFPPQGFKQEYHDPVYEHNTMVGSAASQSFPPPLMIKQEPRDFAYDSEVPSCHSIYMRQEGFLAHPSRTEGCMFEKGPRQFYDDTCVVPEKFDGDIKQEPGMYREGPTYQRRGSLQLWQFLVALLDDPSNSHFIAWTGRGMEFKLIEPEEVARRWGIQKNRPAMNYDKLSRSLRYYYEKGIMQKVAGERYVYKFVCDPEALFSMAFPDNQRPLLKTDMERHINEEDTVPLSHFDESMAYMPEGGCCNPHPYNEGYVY
# Chain of HSF1 (Q00613 whole entry): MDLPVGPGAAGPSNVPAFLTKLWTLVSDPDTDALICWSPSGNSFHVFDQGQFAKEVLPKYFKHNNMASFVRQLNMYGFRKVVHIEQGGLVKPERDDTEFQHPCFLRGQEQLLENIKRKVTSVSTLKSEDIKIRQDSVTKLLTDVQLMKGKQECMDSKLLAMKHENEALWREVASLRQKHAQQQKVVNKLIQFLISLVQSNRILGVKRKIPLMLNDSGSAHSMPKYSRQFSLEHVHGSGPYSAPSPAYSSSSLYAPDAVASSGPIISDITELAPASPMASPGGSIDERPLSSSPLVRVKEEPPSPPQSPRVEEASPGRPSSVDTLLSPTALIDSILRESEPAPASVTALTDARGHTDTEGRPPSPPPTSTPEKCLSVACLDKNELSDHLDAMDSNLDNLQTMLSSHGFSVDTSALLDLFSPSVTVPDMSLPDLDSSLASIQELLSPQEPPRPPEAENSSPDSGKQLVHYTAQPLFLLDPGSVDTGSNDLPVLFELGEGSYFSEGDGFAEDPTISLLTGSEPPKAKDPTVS
# Chain of CRX (O43186 whole entry): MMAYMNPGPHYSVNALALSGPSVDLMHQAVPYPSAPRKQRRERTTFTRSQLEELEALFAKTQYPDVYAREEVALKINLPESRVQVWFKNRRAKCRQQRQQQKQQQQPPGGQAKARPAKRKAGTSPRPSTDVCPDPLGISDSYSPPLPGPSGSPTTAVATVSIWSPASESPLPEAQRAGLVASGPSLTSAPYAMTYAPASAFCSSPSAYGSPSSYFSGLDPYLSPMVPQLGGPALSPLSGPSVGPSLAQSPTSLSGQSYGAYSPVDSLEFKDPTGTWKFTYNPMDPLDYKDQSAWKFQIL
# Chain of ETV5 (P41161 whole entry): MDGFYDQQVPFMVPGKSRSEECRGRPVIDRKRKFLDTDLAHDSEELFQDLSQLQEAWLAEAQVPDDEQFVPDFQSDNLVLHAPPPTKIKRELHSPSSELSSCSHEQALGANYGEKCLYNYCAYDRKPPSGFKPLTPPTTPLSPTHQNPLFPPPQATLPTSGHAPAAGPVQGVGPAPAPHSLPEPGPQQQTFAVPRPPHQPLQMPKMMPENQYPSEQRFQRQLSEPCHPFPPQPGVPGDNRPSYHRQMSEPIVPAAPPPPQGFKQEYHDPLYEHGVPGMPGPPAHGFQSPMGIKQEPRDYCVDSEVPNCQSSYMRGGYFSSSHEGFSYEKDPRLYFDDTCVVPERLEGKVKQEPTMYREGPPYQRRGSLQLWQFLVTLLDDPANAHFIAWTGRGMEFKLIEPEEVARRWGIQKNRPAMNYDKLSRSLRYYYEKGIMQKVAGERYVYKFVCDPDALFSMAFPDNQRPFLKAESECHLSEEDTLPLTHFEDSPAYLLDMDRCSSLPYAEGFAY
sequence,measurement,setting,value
AAACAT,binding signal,[1],"1.45 fold enrichment (6-mer frequency, TF over GST control)"
same,binding signal,[2],"1.57 fold enrichment (6-mer frequency, TF over GST control)"
same,binding signal,[3],"1.48 fold enrichment (6-mer frequency, TF over GST control)"
same,binding signal,[4],"1.53 fold enrichment (6-mer frequency, TF over GST control)"
same,binding signal,[5],"1.53 fold enrichment (6-mer frequency, TF over GST control)"
same,binding signal,[6],"1.49 fold enrichment (6-mer frequency, TF over GST control)"
same,binding signal,[7],"1.53 fold enrichment (6-mer frequency, TF over GST control)"
same,binding signal,[8],"1.53 fold enrichment (6-mer frequency, TF over GST control)"
same,binding signal,[9],"1.32 fold enrichment (6-mer frequency, TF over GST control)"
same,binding signal,[10],"1.43 fold enrichment (6-mer frequency, TF over GST control)"
same,binding signal,[11],"1.45 fold enrichment (6-mer frequency, TF over GST control)"
same,binding signal,[12],"1.46 fold enrichment (6-mer frequency, TF over GST control)"
same,binding signal,[13],"1.48 fold enrichment (6-mer frequency, TF over GST control)"
same,binding signal,[14],"1.51 fold enrichment (6-mer frequency, TF over GST control)"
same,binding signal,[15],"1.44 fold enrichment (6-mer frequency, TF over GST control)"
same,binding signal,[16],"1.51 fold enrichment (6-mer frequency, TF over GST control)"
same,binding signal,[17],"1.48 fold enrichment (6-mer frequency, TF over GST control)"
same,binding signal,[18],"1.52 fold enrichment (6-mer frequency, TF over GST control)"
